A number with no mark means an inactive call. Records with an inconclusive call do not appear. Active and inactive are the calls of the source. Calls come from the whole dose curve; as a rule, active = well fitted curve in the direction sought with a large enough effect; inconclusive = small, poorly fitted or top-dose-only effect, or another doubt; inactive = no such curve, though single readings can be large; an effect the other way counts as inactive or inconclusive.

Assay [1] in a line: Primary qHTS for inhibitors of nuclear receptor binding SET domain protein 2 (NSD2) in an RCH-ACV wild type WT cells (2C) (AID 1645877). For activity change, negative = cell killing: % is set by controls: 0 for no effect and ±100 for the full control effect. Note: nearly all actives have a fitted effect of over 70% in size. Note: potency is the fitted concentration of half-maximal effect. In general terms: qHTS replaces the single test concentration by a dilution series.
Assay [2] has as its target Glutathione peroxidase 1 (Homo sapiens) (UniProt P07203). Briefly: Primary qHTS Assay for Inhibitors of Recombinant Selenoprotein Glutathione Peroxidase 1 (GPX1) (AID 1845191). For activity, negative = inhibition: % is set by controls: 0 for no effect and ±100 for the full control effect. Note: nearly all actives have a fitted effect of over 65% in size. The gist of the method:
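GPX1 10 nM, GR 100 nM, GSH 1 mM, NADPH 0.5 mM, CHP 0.5 mM (final). 30-min cpd preincubation, RT. Ex340/Em450 read t=0, t=15 min.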

Assay [3] concerns the target Phospholipid hydroperoxide glutathione peroxidase GPX4 (Homo sapiens) (UniProt P36969). Briefly: Primary qHTS Assay for Inhibitors of Recombinant Selenoprotein Glutathione Peroxidase 4 (GPX4) (AID 1845192). For activity change, negative = inhibition: series mostly up to about 50 µM; % is set by controls: 0 for no effect and ±100 for the full control effect. Note: nearly all actives have a fitted effect of over 65% in size. Summed up:
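qHTS, GR-coupled: GPX4 200 nM + cpd 30 min RT → GSH 1 mM, NADPH 0.5 mM, GR 100 nM → CHP 0.5 mM start; fluor 340/450 at t0 and t15 min; no-enzyme wells as control.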

The target of assay [4] is Luciferin 4-monooxygenase (Photinus pyralis) (UniProt P08659). Put plainly: Primary firefly luciferase (FLuc) qHTS assay for identification of artifact compounds. (AID 1845220).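 For activity change, negative = inhibition: series mostly up to about 54 µM; plate controls were DMSO vehicle for no effect and no enzyme for full effect.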 Note: nearly all actives have a fitted effect of over 60% in size. Note: potency is the fitted concentration of half-maximal effect. The gist of the method: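 In this counter-screen for luciferase artifacts, test compounds met substrate (10 uM each luciferin and ATP) before 10 nM enzyme started the reaction. Light output was measured 5 min later.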

In assay [5] the test system is Nanoluciferase (engineered Oplophorus gracilirostris luciferase). Put plainly: Primary Nanoluciferase (NLuc) qHTS assay for identification of artifact compounds. (AID 1845222).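 Note: NLuc secreted into diluted conditioned medium of S16 cells; series mostly up to about 54 µM.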 The gist of the method: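 Using secreted nanoluciferase in S16 culture medium (0.22 um filtered, 1:55 dilution), compounds were preincubated 15 min at RT. Signal was generated with Nano-Glo reagent (1:100) over 5 min.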

Assay [6] is described as follows: Primary redox qHTS assay for identification of artifact compounds. (AID 1845223).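 Note: 0% = DMSO and 100% = reference compound.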 Summed up:
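Redox-cycling detection via DTT (250 uM final) oxidation coupled to Amplex Red (25 uM)/HRP (250 mU/mL) in HBSS. 15 min preincubation plus 30 min after DTT, room temperature. Ex/Em 525/598 nm; 4-parameter Hill fit against DMSO and 10 uM DA3003.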

Chain of Phospholipid hydroperoxide glutathione peroxidase GPX4 (Homo sapiens) (P36969 whole entry, looked up): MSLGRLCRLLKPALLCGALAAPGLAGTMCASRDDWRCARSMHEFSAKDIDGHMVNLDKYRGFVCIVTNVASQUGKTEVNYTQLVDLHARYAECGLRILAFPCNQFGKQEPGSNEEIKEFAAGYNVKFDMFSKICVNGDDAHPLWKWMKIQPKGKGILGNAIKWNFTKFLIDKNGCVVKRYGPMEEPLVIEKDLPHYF
Chain of Glutathione peroxidase 1 (Homo sapiens) (P07203 whole entry, looked up): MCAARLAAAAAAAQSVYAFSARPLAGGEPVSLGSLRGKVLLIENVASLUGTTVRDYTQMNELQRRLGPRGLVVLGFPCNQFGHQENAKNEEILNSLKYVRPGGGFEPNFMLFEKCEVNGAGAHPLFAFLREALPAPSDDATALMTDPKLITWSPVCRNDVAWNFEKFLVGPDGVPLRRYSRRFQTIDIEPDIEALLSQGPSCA

Turning to `Cc1cccc(/C=N/Nc2cc(N3CCOCC3)n3nc(-c4ccncc4)cc3n2)c1`, the Potency in assay [1] was 515 nM (active). The Potency result in assay [2], in assay [3], in assay [4], in assay [5] and in assay [6] was “inactive” each time.
`CC(=O)C=C=C1C(C)(C)CC(O[C@@H]2O[C@H](CO)[C@@H](O)[C@H](O)[C@H]2O)CC1(C)O` (stereo not given in full): the Potency result in assay [1], in assay [2], in assay [3], in assay [4] and in assay [5] was “inactive” in each case.
Take `O=C(O)c1ccc(OC2OC(CO)C(O)C(O)C2O)cc1` (stereo not given): the Potency result in assay [1], in assay [2], in assay [3], in assay [4], in assay [5] and in assay [6] was “inactive” each time.
Turning to `O=C(NCc1ccc(S(=O)(=O)c2cc(F)cc(F)c2)cc1)c1ccc2nccn2c1`, the Potency entry in assay [1], in assay [2], in assay [3], in assay [4], in assay [5] and in assay [6] was “inactive” in each case.
On to `CN1CCN(Cc2ccc(-c3cnc4[nH]cc(-c5ccc6[nH]ccc6c5)c4c3)cc2)CC1`, for which the values for the Potency in assay [1] and in assay [4] were 1450 nM (active) and 6750 nM (active), respectively. The Potency result in assay [2], in assay [3], in assay [5] and in assay [6] was “inactive” in each case.
On to `CC[C@@H](N)CNc1ccnc(-c2cc(-c3cnn(C)c3)ccc2O)n1`, for which the Potency in assay [1] was 1030 nM (active). For the same compound, the Potency entry in assay [2], in assay [3], in assay [4], in assay [5] and in assay [6] was “inactive” throughout.
As to `CC(C)C(CO)Nc1nc(Nc2cc(N)cc(Cl)c2)c2ncn(C(C)C)c2n1` (stereo not given), the Potency in assay [1] was 6490 nM (active). Moreover, the Potency result in assay [2], in assay [3], in assay [4], in assay [5] and in assay [6] was “inactive” throughout.
`C=C[C@]1(C)C[C@H](O)[C@@H]2[C@H](OC(=O)[C@@H]2C)C1/C(C)=C/O[C@@H]1O[C@H](CO)[C@@H](O)[C@H](O)[C@H]1O` (stereo not given in full): the Potency result in assay [1], in assay [2], in assay [3], in assay [4], in assay [5] and in assay [6] was “inactive” each time.
Turning to `CC(C)C(C#N)O[C@@H]1O[C@H](CO[C@@H]2O[C@@H](C)[C@H](O)[C@@H](O)[C@H]2O)[C@@H](O)[C@H](O)[C@H]1O` (stereo not given in full), the Potency result in assay [1], in assay [2], in assay [3], in assay [4], in assay [5] and in assay [6] was “inactive” in each case.
On to `COc1cccc(C(=O)N2CCN(C(=O)COc3cccc(C)c3)CC2)c1OC`, for which the Potency entry in assay [1], in assay [2], in assay [3], in assay [4] and in assay [5] was “inactive” throughout.
Regarding `C=CC1C(OC2OC(CO)C(O)C(O)C2O)OC=C2C(=O)N3C(C(=O)O)Cc4c([nH]c5ccccc45)C3CC21` (stereo not given), the Potency result in assay [1], in assay [2], in assay [3], in assay [4], in assay [5] and in assay [6] was “inactive” each time.
On to `Nc1nc2c(c(N3CCNCC3)n1)CCC1=C2[C@@H]2CCCC[C@@H]2O1`, for which the Potency in assay [1] is 16300 nM (active). Further, the Potency entry in assay [2], in assay [3], in assay [4], in assay [5] and in assay [6] was “inactive” throughout.
As to `CC(C)(O)CC(CO)NC(=O)CC(O)CC(=O)Cc1ccccc1` (stereo not given), the Potency result in assay [1], in assay [2], in assay [3], in assay [4], in assay [5] and in assay [6] was “inactive” in each case.
Consider `Cc1cc(C(N)=O)ccc1-n1c(CCC(=O)O)ccc1-c1ccc(-n2ccnc2)cc1`, for which the Potency result in assay [1], in assay [2], in assay [3], in assay [4], in assay [5] and in assay [6] was “inactive” in each case.
Take `CC(C)(O)/C=C/C1=CC(=O)[C@@](C)(O)C[C@H]1O`: the Potency result in assay [1], in assay [2], in assay [3], in assay [4], in assay [5] and in assay [6] was “inactive” each time.
In the case of `O=C(O)C1CN(Cc2ccc(-c3nc4cc(Cc5ccccc5F)ccc4s3)c(F)c2)C1`, in assay [1], the activity change, negative = cell killing is 2.02% [at 9.23 µM]. The values for the activity, negative = inhibition in assay [2] and in assay [5] were -8.84% [at 9.52 µM] and -0.199% [at 11.6 µM], respectively. Besides, the activity change, negative = inhibition in assay [3] was 8.48% [at 9.73 µM]; in assay [4] it was -1.19% [at 11.6 µM]. The redox activity (% of DA3003) in assay [6] was -6.07% [at 11.5 µM].
For the compound `Nc1ccc(-c2cccc3c(=O)cc(N4CCOCC4)oc23)cc1`, the Potency in assay [1] was 1830 nM (active). In addition, the Potency entry in assay [2], in assay [3], in assay [4], in assay [5] and in assay [6] was “inactive” in each case.
For the compound `COC(=O)Cc1cc2c(c([N+](=O)[O-])c1)N(C(=O)CC[C@H](N)C(=O)O)CC2`, the Potency entry in assay [1], in assay [2], in assay [3], in assay [4], in assay [5] and in assay [6] was “inactive” in each case.
With `C[C@]1(CO)CCC[C@]2(C)C3=C(CCC12)COC3` (stereo not given in full), the Potency entry in assay [1], in assay [2], in assay [3], in assay [4], in assay [5] and in assay [6] was “inactive” each time.
Regarding `C=C[C@H]1[C@H](O[C@@H]2O[C@H](CO)[C@@H](O)[C@H](O)[C@H]2O)OC=C(C(=O)OC)[C@H]1C[C@@H]1c2cc(O)c(O)cc2CCN1C(C)=O`, the Potency entry in assay [1], in assay [2], in assay [3], in assay [4], in assay [5] and in assay [6] was “inactive” in each case.
Consider `C/C=C/C=C/C(=O)N1CC[C@]23c4ccccc4N[C@H]4N(C)c5cccc6c5[C@@]42CCN([C@H]6C2OC2(C)C)[C@H]13` (stereo not given in full), for which the Potency entry in assay [1], in assay [2], in assay [3], in assay [4], in assay [5] and in assay [6] was “inactive” in each case.
For `C=C1C(O)C[C@@H]2C(C(=O)O)=CO[C@@H](O[C@@H]3O[C@H](CO)[C@@H](O)[C@H](O)[C@H]3OC(=O)c3ccc(O)cc3)[C@H]12` (stereo not given in full), the Potency result in assay [1], in assay [2], in assay [3], in assay [4], in assay [5] and in assay [6] was “inactive” each time.
